Bioassay records: PubChem, The Scripps Research Institute Molecular Screening Center
Many of the other results were omitted from the sample, so hits are more common in it than they were.
TbREL1 primary = TbREL1 RNA ligase inhibitors, primary screen, biochemical, FRET fluorescence | RNA-editing ligase 1, mitochondrial (Trypanosoma brucei brucei), P86926 | TbREL1 RNA ligation | inhibition, % at 9.66 µM | actives 0.49% (n = 89,000);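 active = inhibition above the mean inhibition across all screened compounds plus 3 SD, cut at about 11% in these data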;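 also: 0% = plate median of test wells and 100% = NSC42067 control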
Target sequence (P86926 whole entry, looked up): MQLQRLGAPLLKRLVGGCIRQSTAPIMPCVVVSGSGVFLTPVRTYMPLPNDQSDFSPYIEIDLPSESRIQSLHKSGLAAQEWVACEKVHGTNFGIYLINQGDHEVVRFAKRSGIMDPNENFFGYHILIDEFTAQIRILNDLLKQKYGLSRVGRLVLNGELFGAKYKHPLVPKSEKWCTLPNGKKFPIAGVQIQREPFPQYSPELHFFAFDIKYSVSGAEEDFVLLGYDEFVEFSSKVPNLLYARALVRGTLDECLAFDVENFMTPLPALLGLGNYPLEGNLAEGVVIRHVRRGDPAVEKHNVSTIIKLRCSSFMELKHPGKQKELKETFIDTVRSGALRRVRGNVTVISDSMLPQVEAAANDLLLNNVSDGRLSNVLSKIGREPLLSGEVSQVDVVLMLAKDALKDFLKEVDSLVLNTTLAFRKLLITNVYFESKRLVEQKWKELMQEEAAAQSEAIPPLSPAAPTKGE
TbREL1 confirm = TbREL1 RNA ligase inhibitors, confirmation, biochemical, FRET fluorescence, triplicate. AID 1117282, 2014. inhibition, % at 9.66 µM. TbREL1 RNA ligation. actives 37% (n = 390). shares compounds with TbREL1 primary;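 active = mean inhibition across replicates above a set limit taken from the earlier primary screen, cut at about 11% in these data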;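 also: 0% = REL1 with substrate and DMSO and 100% = REL1 plus control inhibitor NSC42067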
Starred values were filed as active, the others as inactive.

Results for O=C(CC1CCCC1)N1CCN(S(=O)(=O)c2cccc(F)c2)CC1 ?
TbREL1 primary: -2.1

Results for CCOC(=O)N1CCN(C(=O)C[C@@H]2C[C@@]3(C(=O)OCC)CCCC=C3N(Cc3ccccc3)C2=O)CC1 ?
TbREL1 primary: 0.5

How did COc1ccc(OCC(O)Cn2c(=N)n(Cc3ccccc3)c3ccccc32)cc1 (centres undefined) do in these assays?
TbREL1 primary: 9.9

Results for O=C(CSc1nnc(-c2ccccc2)n1-c1ccccc1)NN=C/C=C\c1ccccc1[N+](=O)[O-] ?
TbREL1 primary: -2.8

What do the screens show for `O=C1NC[C@@H](Cc2ccc(O)cc2)N(CCc2cccc3ccccc23)C1=O`?
TbREL1 primary: -3.0

Results for Nc1ccc(-c2nc3ccc([N+](=O)[O-])cc3[nH]2)cc1 ?
TbREL1 primary: 3.0

What do the screens show for `Cc1ccccc1CN1CCCCC(NC(=O)c2ccccc2F)C1=O` (centres undefined)?
TbREL1 primary: 2.2

Results for CC(C)c1ccc(CNCc2ccccc2)cc1 ?
TbREL1 primary: 1.9

How did Cc1nc2cc(-c3ccsc3-n3c(C)ccc3C)[nH]n2c(=O)c1Cl do in these assays?
TbREL1 primary: 26.6*; TbREL1 confirm: 2.9

What do the screens show for `COc1ccc2c3c([nH]c2c1)C1=NCC[C@]12c1ccccc1N=CN2CC3`?
TbREL1 primary: -0.1

Results for CCC(C)NC(=O)CC(C)C (centres undefined) ?
TbREL1 primary: 12.2*; TbREL1 confirm: 6.3

What do the screens show for `CC(C)c1cc(C(=O)NCc2ccco2)no1`?
TbREL1 primary: 0.3

How did COC(=O)C1=C(C)N(Cc2ccccc2)C(=S)NC1c1cccc(OC)c1 (centres undefined) do in these assays?
TbREL1 primary: -5.1

Results for COC(=O)[C@]12C[C@H](CC(=O)N3CCCC3)C(=O)N(CCc3ccc(OC)c(OC)c3)C1=C[C@H](COCc1ccccc1)O[C@@H]2C ?
TbREL1 primary: -3.9

Results for CCOC(=O)Cc1nnc(NC(=O)c2ncn[nH]2)s1 ?
TbREL1 primary: 11.4*; TbREL1 confirm: 7.4

What do the screens show for `O=C(c1ccoc1)N1CCN(c2cc(-c3cccnc3)nc3cc(-c4cccc(Cl)c4)nn23)CC1`?
TbREL1 primary: 1.8

What do the screens show for `CCN(Cc1ccccc1)S(=O)(=O)c1ccc(C(=O)N(CCCN(C)C)c2nc3c(F)cccc3s2)cc1`?
TbREL1 primary: 28.3*; TbREL1 confirm: 8.3

How did COc1cccc(OC)c1OCCCSc1nc(C)cc(=O)[nH]1 do in these assays?
TbREL1 primary: 4.5

What do the screens show for `O=[N+]([O-])c1cc(-c2csc(NCCc3nc4cc(C(F)(F)F)ccc4n3CCCO)n2)ccc1Cl`?
TbREL1 primary: 19.1*; TbREL1 confirm: 4.6

What do the screens show for `CCOC(=O)Cc1nnc(NC(=O)COc2ccc(C)cc2)s1`?
TbREL1 primary: 0.4

Results for Cc1nc2c(Br)cc(Br)cc2c(=O)n1-c1ccccc1NC1OCC(O)C(O)C1O (centres undefined) ?
TbREL1 primary: 2.8

What do the screens show for `O=C(CN1CCN(Cc2ccccc2)CC1)Nc1ccc(-n2cnnn2)cc1`?
TbREL1 primary: -1.0

How did O=C(Nc1ccc(Cl)cc1)N1CCN(Cc2nc3ccccc3c(=O)[nH]2)CC1 do in these assays?
TbREL1 primary: 2.6

Results for CC1CCN(C2CCN(S(=O)(=O)c3ccc(F)cc3)CC2)CC1 ?
TbREL1 primary: 7.3

What do the screens show for `CCC(=O)Nc1ccc(C(=O)NNC(=O)c2ccccc2)cc1`?
TbREL1 primary: 6.1

What do the screens show for `CC1CCN(c2ccc(C(=O)O)cc2NS(=O)(=O)c2ccc(Cl)s2)CC1`?
TbREL1 primary: 0.7

How did CCCNC(=O)C/C(C)=N/NC(=O)C(=O)Nc1ccccn1 do in these assays?
TbREL1 primary: 2.5

How did CCn1c(COc2cc(C)ccc2C(C)C)nnc1SCC(=O)Nc1nccs1 do in these assays?
TbREL1 primary: 12.2*; TbREL1 confirm: 6.6

Results for CCOC(=O)N1CCN(C(=O)CSc2cc(C)nc3c(-c4ccccc4OC)c(C)nn23)CC1 ?
TbREL1 primary: 13.5*; TbREL1 confirm: 2.1

How did Oc1ccc(-c2cn3c(n2)SCC3)cc1O do in these assays?
TbREL1 primary: 17.0*; TbREL1 confirm: 40.6*

Results for O=C(CN1C(=O)NC2(CCCC2)C1=O)Nc1cc(S(=O)(=O)N2CCOCC2)ccc1OCC(F)(F)F ?
TbREL1 primary: -3.7

What do the screens show for `O=C(Nc1nnc(-c2ccc(Cl)cc2)o1)NC1CCCCC1`?
TbREL1 primary: -1.4

What do the screens show for `O=C(OCC#CCSc1nnc(-c2cc3ccccc3cc2O)o1)c1ccc(F)cc1`?
TbREL1 primary: -2.8

How did COc1cc2c(cc1OC)C(c1ccc(Cl)cc1)=NCC2 do in these assays?
TbREL1 primary: 2.2

Results for Cc1cc(=O)[nH]c(SCC(=O)c2ccc(C)c(C)c2)n1 ?
TbREL1 primary: -1.6

How did O=C(NCCc1ccccc1)OCc1cn(Cc2ccc(Cl)cc2)nn1 do in these assays?
TbREL1 primary: -2.0

What do the screens show for `COC(=O)C1=C(C)N(Cc2ccccc2)C(=O)N[C@H]1c1ccccc1`?
TbREL1 primary: -1.0

What do the screens show for `c1ccc(-c2c(-c3ccccc3)n(Cc3ccco3)c3ncnc(NCCCn4ccnc4)c23)cc1`?
TbREL1 primary: -1.9

What do the screens show for `COc1ccc(CCn2c(C)nc3c(c(=O)c4ccccc4n3C)c2=O)cc1`?
TbREL1 primary: 9.0

How did O=C(c1cn(-c2ccccc2)nc1-c1cccnc1)N1CCN(S(=O)(=O)c2ccc(Cl)cc2)CC1 do in these assays?
TbREL1 primary: -0.9

Results for CC(C)(C)OC(=O)N1c2ccccc2[C@]2(N3CCCC3)C[C@H](C(=O)O)N(C(=O)OC(C)(C)C)[C@H]12 ?
TbREL1 primary: 2.9

How did COC(=O)c1cc(NC(=O)C(C)c2ccc(CC(C)C)cc2)ccc1O (centres undefined) do in these assays?
TbREL1 primary: 0.8

Results for C/C(CC(=O)Nc1ccccn1)=N\NC(=O)c1ccc2ccccc2c1 ?
TbREL1 primary: 0.1

What do the screens show for `Nc1[nH]c(C(=O)c2ccccc2)c(-c2ccccc2Br)c1C(=O)NCCc1ccc(Cl)cc1Cl`?
TbREL1 primary: -1.3

What do the screens show for `CC(=O)N1CCc2cc(Br)c(S(=O)(=O)CCC(=O)N3CCN(c4ccccn4)CC3)cc21`?
TbREL1 primary: 5.4

What do the screens show for `COC(=O)C1=C(C)N(Cc2ccccc2)C(=O)N[C@H]1c1cccc(F)c1`?
TbREL1 primary: -2.5

What do the screens show for `Cc1cc(NS(=O)(=O)c2ccc(NC(=O)CSc3nnc(-c4ccncc4)n3Cc3ccco3)cc2)nc(C)n1`?
TbREL1 primary: 34.8*; TbREL1 confirm: 0.0

Results for Cc1ccccc1NC(=O)OCCN1CCCC12CCC(c1ccccc1)CC2 (centres undefined) ?
TbREL1 primary: -3.4

Results for COc1cccc(C(=O)Nc2ccc(F)c(F)c2F)c1 ?
TbREL1 primary: 2.1

Results for CN1C(=O)c2cc(NC(=O)c3ccc(F)cc3)ccc2OC[C@H]2O[C@H](CC(=O)NC3CCC3)CC[C@H]21 ?
TbREL1 primary: -1.6

What do the screens show for `CCn1c(Cc2cccs2)nnc1SCC(=O)c1ccc(Cl)cc1`?
TbREL1 primary: -4.6

What do the screens show for `Cc1ccccc1CNC(=O)c1cccc2c1C(=O)N(Cc1cccnc1)C2`?
TbREL1 primary: 1.1

Results for COc1ccc(OC)c(CN2C(=O)CCCC2(C)c2nnnn2C2CCCC2)c1 (centres undefined) ?
TbREL1 primary: -2.2
